Here are results for 14 compounds from PubChem BioAssay (NCI).

The structures appear in SMILES notation. About 83,000 compounds went through this panel and 20% of them were active in at least one assay; those are over-represented in the sample as a whole.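 Each cell line was grown in a 96-well plate and treated with one concentration of compound for 48 hours. Values below 10 were considered active.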 Unmarked numbers belong to inactive results. Active and inactive are the calls of the source.

What all share (assay): NCI-60 one-dose screen, 48 h (100 = growth as untreated, 0 = no growth, -100 = all killed)
What all share (conditions): 10 µM

Assay [1] deals with NCI-H23 lung.
Assay [2] relates to NCI-H226 lung.
Assay [3] deals with NCI-H322M lung.
For assay [4], the system named is HOP-62 NSCLC.
Assay [5] concerns NCI-H460 lung.
Assay [6] concerns NCI-H522 lung.
The test system of assay [7] is A549/ATCC NSCLC.
Assay [8] has as its system 786-0 renal.
Assay [9] concerns COLO 205 colon.
The test system of assay [10] is DU-145 prostate.

`COc1ccc2c(c1)O/C(=C\c1ccc([N+](=O)[O-])o1)C2=O`: the growth is -3.07% (active) in assay [1]; 22.3% in [2]; 41.5% in assay [3]; -12.4% (active) in assay [4]; -20.9% (active) in assay [5]; -63% (active) in assay [6]. Moreover, the growth in [7] was -10.9% (active); in assay [8] it was -27.3% (active); in [9], -79.4% (active); in assay [10], -11.1% (active).
For `CCCCC(CCCCCC(CCCC)NCc1ccc2c(c1)OCO2)NCc1ccc2c(c1)OCO2` (stereo not given), the growth was -98.5% (active) in assay [1]; -77.9% (active) in assay [2]; -91.6% (active) in assay [3]; -98.9% (active) in [4]; -98.4% (active) in [5]; -91.2% (active) in assay [6]. In addition, the growth is -99.2% (active) in assay [7], -100% (active) in assay [8], -97.5% (active) in assay [9] and -100% (active) in assay [10].
For the compound `COc1cc(-c2nnc(-c3c(-c4ccc(F)cc4)nc4ccccn34)o2)cc(OC)c1OC`, the growth is 80.8% in assay [1]; 53.7% in assay [2]; 91.8% in assay [3]; 62.9% in assay [4]; 52.5% in assay [5]; 4.71% (active) in [6]. Further, the growth was 70.7% in [7], 64.7% in assay [8], 107% in [9] and 77% in assay [10].
For `C[C@]12CC[C@@H]3c4ccc(O)cc4C[C@@H](O)[C@H]3[C@@H]1CC[C@@H]2O`, the growth is 110% in [1]; 101% in assay [2]; 102% in [3]; 108% in assay [4]; 108% in assay [5]; 106% in [6]. Further, the growth in assay [7] is 94.6%; in assay [8], 105%; in [9] it was 119%; in [10], 110%.
For `Cc1cc(C)c(NC(=O)c2sc3nc4c(cc3c2N)C(=O)CCC4)c(C)c1`, the growth was 33% in assay [1]; 77.1% in assay [2]; 56.3% in [3]; 36.9% in assay [4]; 6.43% (active) in [5]; -14.7% (active) in assay [6]. For the same compound, the growth in assay [7] is 23%; in assay [8], 30.4%; in assay [9], -6.14% (active); in assay [10] it was 10%.
Regarding `FC(F)(F)c1ccc(-c2cnc(-n3cc(COCCN4CCCCC4)nn3)nc2NC2CCCCCC2)cc1`, the growth in [1] was 67.7%; in assay [2] it was 78.7%; in assay [3] it was 54.4%; in assay [4], 52.4%; in [5] it was -68.3% (active); in assay [6], -12.8% (active). Also, the growth in [7] is 10.6%; in [8] it was 51.1%; in assay [9], -93.4% (active); in assay [10], 57.7%.
Regarding `C#Cc1ccc(-n2c(/C=C/c3ccc(O)c(OC)c3)nc3ncccc3c2=O)cc1`, the growth in assay [1] is 102%; in [2] it was 93.9%; in assay [3], 98.2%; in assay [4], 95.3%; in assay [5] it was 103%; in [6], 79%. The growth in [7] was 90.3%; in assay [8], 105%; in assay [9], 109%; in [10] it was 111%.
`Clc1ccc(-c2cn(-c3ccccc3)c(-c3ccccc3)n2)c(Cl)c1`: the growth is 67.6% in assay [1]; 40.7% in assay [2]; -17% (active) in assay [3]; 31.6% in assay [4]; -100% (active) in assay [5]; 42.6% in assay [6]. The growth in assay [7] was -8.47% (active); in assay [8], -50.3% (active); in assay [9] it was -64.3% (active); in [10], -89.7% (active).
Consider `CN(Cc1ccccc1)Cc1ccc([N+](=O)[O-])cc1I`, for which the growth in assay [1] was 107%; in [2], 94.5%; in [3], 92.9%; in assay [4], 101%; in assay [5], 97.3%; in assay [6], 86.7%. For the same compound, the growth in assay [7] was 93.6%; in assay [8], 97.8%; in assay [9] it was 104%; in assay [10] it was 95.6%.
For `CC(C)=CCc1cc(O)cc2c1OC(C=C(C)C)C1=C2C(=O)C2=C(NCCS2(=O)=O)C1=O` (stereo not given), the growth in assay [1] was -48.7% (active); in assay [2], -17.6% (active); in assay [3], -17.5% (active); in assay [4], -12.6% (active); in assay [5], 3.29% (active); in [6], -20.6% (active). For the same compound, the growth in [7] is 2.33% (active); in [8] it was 22.9%; in assay [9], -61.3% (active); in assay [10], -95.3% (active).
As for `c1ccc(CSc2nnc3c4c5c(sc4nc(-c4cccnc4)n23)CCCCCC5)cc1`, the growth in [1] was 54.7%; in assay [2] it was 67.1%; in assay [3] it was 99.7%; in [4] it was 91.3%; in assay [5], 19.3%; in [6] it was 6.26% (active). Besides, the growth in assay [7] was 36.8%; in assay [8], 73.6%; in assay [9], 20.5%; in assay [10], 56.4%.
For the compound `COc1ccc(-c2cc(/C=C/C(=O)c3cc(OC)c(OC)c(OC)c3)[nH]n2)cc1OC`, the growth in assay [1] was 47.2%; in [2], 63%; in [3], 1.57% (active); in [4] it was -27% (active); in assay [5] it was -45.7% (active); in [6], -69.8% (active). Moreover, the growth in [7] was 20.8%; in [8], -57.9% (active); in [9] it was -42.5% (active); in assay [10] it was 0.588% (active).
With `Cc1ccc(S(=O)(=O)OCCN(CCOS(=O)(=O)c2ccc(C)cc2)c2c[nH]c(=O)[nH]c2=O)cc1`, the growth in assay [1] is 108%; in assay [2], 99.2%; in assay [3] it was 105%; in assay [4], 108%; in assay [5], 114%; in [6], 125%. For the same compound, the growth was 101% in [7], 112% in assay [8], 115% in [9] and 124% in [10].
Turning to `CC1(C)Cc2c(sc3ncn4nc(-c5ccc(O)cc5)nc4c23)CO1`, the growth in assay [1] is 90.9%; in [2], 57.9%; in assay [3] it was 90.4%; in assay [4], 79.2%; in assay [5] it was 63.2%; in [6], 53.5%. Moreover, the growth in assay [7] was 63%; in assay [8] it was 74.9%; in assay [9] it was 114%; in [10], 76.1%.
